# According to PubChem BioAssay (NCATS):
# Results filed as inconclusive are left out. A number with no mark means an inactive call. Activity calls are given as the source filed them. The call rests on the fitted dose curve; in most records, active means well fitted cell-killing curve with a large enough effect; inconclusive means small, poorly fitted or top-dose-only effect, or effect the other way; inactive means flat fitted curve, though single readings scatter.
# Experiments:
# Assay in all cases: Primary qHTS to identify gynecologic anti-cancer compounds using libraries of approved drugs and bioactive compounds (AID 1345084); further: nearly all actives have a fitted effect of over 55% in size
# [1] = tested on: C33A; settings: Gynecologic cancer cell panel viability, ATPlite luminescence, 48 h; series mostly up to 57.5 µM
# Outline: (§1)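 Five-point cytotoxicity, 48 h drug exposure at 37 C, 5% CO2, on cells seeded 16 h beforehand. ATP content read by ATPlite luminescence.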
# [2] = tested on: CASKI; settings: Gynecologic cancer cell panel viability, ATPlite luminescence, 48 h; series mostly up to 57.5 µM
# Outline: as §1
# [3] = tested on: Es-2; settings: Gynecologic cancer cell panel viability, ATPlite luminescence, 48 h; series mostly up to 57.5 µM
# Outline: as §1
# [4] = tested on: HeLa; settings: Gynecologic cancer cell panel viability, ATPlite luminescence, 48 h; series mostly up to 57.5 µM
# Outline: as §1
# [5] = tested on: Hek293T; settings: Gynecologic cancer cell panel viability, ATPlite luminescence, 48 h, control line for the selectivity index; series mostly up to 57.5 µM
# Outline: as §1
# [6] = tested on: JEG-3; settings: Gynecologic cancer cell panel viability, ATPlite luminescence, 48 h; series mostly up to 57.5 µM
# Outline: as §1
# [7] = tested on: OV90; settings: Gynecologic cancer cell panel viability, ATPlite luminescence, 48 h; series mostly up to 57.5 µM
# Outline: as §1
# [8] = tested on: PA-1; settings: Gynecologic cancer cell panel viability, ATPlite luminescence, 48 h; series mostly up to 57.5 µM
# Outline: as §1
# [9] = tested on: SKOV3; settings: Gynecologic cancer cell panel viability, ATPlite luminescence, 48 h; series mostly up to 57.5 µM
# Outline: as §1
# [10] = tested on: Tov-21-G; settings: Gynecologic cancer cell panel viability, ATPlite luminescence, 48 h; series mostly up to 57.5 µM
# Outline: as §1
# [11] = tested on: Tov112D; settings: Gynecologic cancer cell panel viability, ATPlite luminescence, 48 h; series mostly up to 57.5 µM
# Outline: as §1
# [12] = tested on: CAOV3; settings: Gynecologic cancer cell panel viability, ATPlite luminescence, 48 h; series mostly up to 57.5 µM
# Outline: as §1
# On the % scale 0 is the no-effect control and ±100 the full control effect; potency means the concentration at half of the fitted maximal effect.
compound,measurement,setting,value
COC(=O)C1=CO[C@@H](O[C@@H]2O[C@H](CO)[C@@H](O)[C@H](O)[C@H]2O)[C@@H]2[C@@](C)(O)[C@@H](OC(=O)/C=C/c3ccc(O)cc3)C[C@]12O,Potency,[1],inactive
same,Potency,[2],inactive
same,Potency,[3],inactive
same,Potency,[4],inactive
same,Potency,[5],inactive
same,Potency,[6],inactive
same,Potency,[7],inactive
same,Potency,[8],inactive
same,Potency,[9],inactive
same,Potency,[10],inactive
same,Potency,[11],inactive
C=C1C(=O)O[C@@H]2/C=C(\C)C(=O)/C=C/[C@](C)(O)C[C@@H](OC(=O)C(C)C)[C@@H]12,Potency,[1],8.91 µM (active)
same,Potency,[12],2.82 µM (active)
same,Potency,[3],3.16 µM (active)
same,Potency,[5],4.47 µM (active)
same,Potency,[8],4.47 µM (active)
same,Potency,[9],5.62 µM (active)
same,Potency,[10],3.98 µM (active)
same,Potency,[11],15.8 µM (active)
COC(=O)c1c(C)cc(OC(=O)c2c(C)cc(OC)cc2OC)cc1O[C@@H]1O[C@H](CO)[C@@H](O)[C@H](O)[C@H]1O,Potency,[1],inactive
same,Potency,[2],inactive
same,Potency,[3],inactive
same,Potency,[4],inactive
same,Potency,[5],inactive
same,Potency,[6],inactive
same,Potency,[7],inactive
same,Potency,[8],inactive
same,Potency,[9],inactive
same,Potency,[10],inactive
same,Potency,[11],inactive
CNCc1ccc(-c2cc(-c3nc(-c4ccc(S(=O)(=O)C(C)C)cc4)cnc3N)on2)cc1,Potency,[1],inactive
same,Potency,[12],14.1 µM (active)
same,Potency,[3],8.91 µM (active)
same,Potency,[6],inactive
same,Potency,[8],11.2 µM (active)
same,Potency,[9],3.16 µM (active)
same,Potency,[10],1.58 µM (active)
CC(=O)N[C@H]1[C@H](O[C@H]2CC[C@@]3(C)C(CC[C@]4(C)C3CC=C3C5CC(C)(C)CC[C@]5(C(=O)O)[C@H](O)C[C@]34C)C2(C)C)O[C@H](CO[C@@H]2OC[C@H](O)[C@H](O)[C@H]2O[C@@H]2OC[C@@H](O)[C@H](O)[C@H]2O)[C@@H](O)[C@@H]1O (stereo partly specified),"activity change, negative = cytotoxicity",[1],-5.03% [at 11.6 µM]
same,"activity change, negative = cytotoxicity",[2],-1.03% [at 11.6 µM]
same,"activity change, negative = cytotoxicity",[3],-1.64% [at 11.6 µM]
same,"activity change, negative = cytotoxicity",[4],-4.4% [at 11.6 µM]
same,"activity change, negative = cytotoxicity",[5],3.72% [at 11.6 µM]
same,"activity change, negative = cytotoxicity",[6],4.23% [at 11.6 µM]
same,"activity change, negative = cytotoxicity",[7],9.62% [at 11.6 µM]
same,"activity change, negative = cytotoxicity",[8],3.95% [at 11.6 µM]
same,"activity change, negative = cytotoxicity",[9],10.7% [at 11.6 µM]
same,"activity change, negative = cytotoxicity",[10],-0.0551% [at 11.6 µM]
same,"activity change, negative = cytotoxicity",[11],-18.9% [at 11.6 µM]
COc1cc(NC(=O)Nc2cccc(CNC(=O)O[C@H]3CCOC3)c2)ccc1-c1cnco1,Potency,[1],inactive
same,Potency,[12],inactive
same,Potency,[6],inactive
same,Potency,[8],1.41 µM (active)
same,Potency,[10],8.91 µM (active)
same,Potency,[11],inactive
CC1(C)CC[C@]2(C(=O)O[C@@H]3O[C@H](CO)[C@@H](O)[C@H](O)[C@H]3O)CC[C@]3(C)C(=CCC4[C@@]5(C)CC[C@H](O[C@@H]6O[C@H](C(=O)O)[C@@H](O)[C@H](O)[C@H]6O)[C@@](C)(CO)C5CC[C@]43C)C2C1 (stereo partly specified),"activity change, negative = cytotoxicity",[1],9.39% [at 11.6 µM]
same,"activity change, negative = cytotoxicity",[2],1.03% [at 11.6 µM]
same,"activity change, negative = cytotoxicity",[3],1.13% [at 11.6 µM]
same,"activity change, negative = cytotoxicity",[4],-10.8% [at 11.6 µM]
same,"activity change, negative = cytotoxicity",[5],5.9% [at 11.6 µM]
same,"activity change, negative = cytotoxicity",[6],-2.45% [at 11.6 µM]
same,"activity change, negative = cytotoxicity",[7],8.98% [at 11.6 µM]
same,"activity change, negative = cytotoxicity",[8],2.88% [at 11.6 µM]
same,"activity change, negative = cytotoxicity",[9],0% [at 11.6 µM]
same,"activity change, negative = cytotoxicity",[10],2.2% [at 11.6 µM]
same,"activity change, negative = cytotoxicity",[11],2.24% [at 11.6 µM]
CC(C)Oc1ccc(C(=O)NC(CNC(=O)CN(C)C)Cc2ccc(-c3cn4cccc(C(C)O)c4n3)cc2)cc1Cl (stereo unspecified),Potency,[1],inactive
same,Potency,[12],inactive
same,Potency,[4],0.251 µM (active)
same,Potency,[6],inactive
same,Potency,[7],inactive
same,Potency,[8],0.316 µM (active)
same,Potency,[9],inactive
same,Potency,[11],0.316 µM (active)
CC1(C)CC[C@]2(C(=O)O[C@@H]3O[C@H](CO)[C@@H](O)[C@H](O)[C@H]3O)CC[C@]3(C)C(=CCC4[C@@]5(C)CC[C@H](O[C@@H]6O[C@H](C(=O)O)[C@@H](O)[C@H](O)[C@H]6O)C(C)(C)C5CC[C@]43C)C2C1 (stereo partly specified),"activity change, negative = cytotoxicity",[1],3.23% [at 11.6 µM]
same,"activity change, negative = cytotoxicity",[2],-0.46% [at 11.6 µM]
same,"activity change, negative = cytotoxicity",[3],6.53% [at 11.6 µM]
same,"activity change, negative = cytotoxicity",[4],7.58% [at 11.6 µM]
same,"activity change, negative = cytotoxicity",[5],5.45% [at 11.6 µM]
same,"activity change, negative = cytotoxicity",[6],7.56% [at 11.6 µM]
same,"activity change, negative = cytotoxicity",[7],-4.22% [at 11.6 µM]
same,"activity change, negative = cytotoxicity",[8],9.38% [at 11.6 µM]
same,"activity change, negative = cytotoxicity",[9],0% [at 11.6 µM]
same,"activity change, negative = cytotoxicity",[10],5.62% [at 11.6 µM]
same,"activity change, negative = cytotoxicity",[11],11.2% [at 11.6 µM]
CC1=C(/C=C/C(C)=C\C=C\C(C)=C/C(=O)O)C(C)(C)CCC1,Potency,[1],inactive
same,Potency,[2],inactive
same,Potency,[3],inactive
same,Potency,[4],inactive
same,Potency,[5],inactive
same,Potency,[6],inactive
same,Potency,[7],inactive
same,Potency,[8],inactive
same,Potency,[9],inactive
same,Potency,[10],inactive
same,Potency,[11],inactive
O=C(c1ccc(/C=C/c2n[nH]c3ccccc23)cc1)N1CCNCC1,Potency,[1],inactive
same,Potency,[12],inactive
same,Potency,[4],2.24 µM (active)
same,Potency,[5],inactive
same,Potency,[7],8.91 µM (active)
same,Potency,[8],8.91 µM (active)
